# Laboratory results as given in the supplement of paper PMC6555819.
# Tested on: VDR:RXRa (NR concentration 270 nM, RXRa partner concentration 90 nM)
# Experiment: PBM binding z-score (relative to random genomic background probes); higher = stronger binding; sequences stand for … in GC…GCGATTGACAGCGTAGAATGAAGG
# Procedure: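 Protein-binding microarray (Agilent 4x180K custom design, double-stranded 60-nt probes: 5' GC cap, 34-nt variable region, 24-nt constant primer region; full probe sequence given). Purified or IVT nuclear receptor:RXRα heterodimers (3:1 NR:RXRα, mostly 270:90 nM) or homodimers were incubated for 1 h in PBS with 2% milk and no ligand, then detected with Alexa488 antibodies. Fluorescence from o1-orientation probes (~5 replicates averaged) was converted to z-scores against 500 random hg19 background probes. Variable regions are seed direct-repeat (DR0–DR5) sites, all their single-nucleotide variants and half-site ablations.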
row,Sequence,PBM binding z-score
1,GCTAGTGGGTCAGTAAAAGGTCACACACCGGTCG,4.9
2,ATATGTAGGTTAGGATCATTCAGAAAGTAGGGAA,0.744
3,ATCTGTAGGTTAGGGTCATTCAGAAAGTAGGGAA,4.35
4,ATATGTAGGTTAGGGTCATCCAGAAAGTAGGGAA,4.46
5,CGTCGGAGGACAACAGGAGGTCAGAGCTGCCAGA,2.05
6,CGAACTAGGTCACAGGACAGTGAAAGGCGACGTA,1.61
7,CTCTGTAGGTTAAGGGGGTCATTCAGTTTGAAAG,7.66
8,CTATGTAGGTTAAGGGGGTCATTCAATTTGAAAG,7.18
9,TCTCGGAGGACACGAAAAGTCAGAGCTCGACATC,-0.0283
10,TCGATTAGGTTACGGGGGCATTCAGGGATGAAGA,4.31
11,CCGAGTAGGTTACCAGGGGGCATTCAGTGCGAAT,4.94
12,CCAACTAGGTCATTGACAGGACAGTGAATAGTAA,2.29
13,CTGAGTAGGTTACGAGGGGGCATTCAGTGCGAAT,5.14
14,TCGAGTAGGTTATGGGGGCATTCAGGGATGAAGA,3.34
15,CCCAGTAGGTTACGAGGGGGCATTCAGTGCGAAT,5.29
16,TCTGCTGGGTCAACGATGGTCAGCTAATCTGCTA,1.62
17,TTACCAAGGTGAAGGTCGTGGATCCCTCTGTAGA,1.28
18,CCGACGGGGGCAAGGTTACCATAACGCACAGCCA,3.01
19,CCTGCTCGGTCAATGGTCAGCTAAAGCAGCTCGC,-0.375
20,CTCGAAAGGTCGTCCTCAGGTGAGTATACCAAAC,3.41

row,Sequence,PBM binding z-score
1,CGTCAAAGTTCAACTAAGGTAACTTAAAGCACGC,4.76
2,CTATGTAGGTTAAGGGGGTCATTCACTTTGAAAG,7.21
3,CGAACTAGGTCAAAGGACAGTGATAGGCGACGTA,1.45
4,TCGAGTAGGTTACGGGGGGATTCAGGGATGAAGA,3.28
5,CGTCCAAGGTCAAAGGTCAGGGAAGAGATGACGG,6.71
6,CGAGCTAGGTCACCAGGACAGTGAAGAGGTTGGA,1.63
7,CAAACTAGGTCACAGAGGTCAACGTCCGTGCGTA,7.74
8,CGAACTAGTTCACCAGGACAGTGAAGAGGTTGGA,0.879
9,AGTCAGAGTTCATCTAGGTAACGTAAGATATGCT,5.48
10,GCTTACGGGTCAAAGGTTATGGCATGAATAGAAT,5.58
11,CCTTACGGGTCACTTACAGGTTATAGCATTTGGA,3.6
12,TAGCCTAGGTCATTGGACCAGTATAGTACGCATC,2.08
13,TTACCAAGGTAAAAGGTCGTTGATGCACGCCTTG,2.6
14,TTTAGTTGGTCAAAGGTCACACACTCGAAATGCG,5.36
15,CCGAGTAGGTTACGAGGGGCCATTCAGTGCGAAT,3.09
16,AATACAGGGTCGCTAGGCCAGAGTAGGTACGAAT,0.828
17,CGTCAAAGTTCAACTAATGTAACGTAAAGCACGC,4.2
18,CAAACTAGGTCAAGGTCAAAGTAGGTTTGTGCCA,5.54
19,CCTAGTTGGTCAAGGTCACACATGCTATAGGTAC,4.33
20,CGAACTAGGTCACCAGGACAGTTAAGAGGTTGGA,2.11
